Common to all, as to assay: DAPPL (digital affinity profiling via proximity ligation, sequencing); 10 mM Tris-HCl pH 7.5, 50 mM NaCl, 1 mM DTT, 4% glycerol, room temperature, 30 min; GST-TFs on glutathione beads, 16-mer random dsDNA library, 0.1% formaldehyde crosslink after washing; high values mean tight binding
The target in one assay is T1, FLI1 (Homo sapiens, UniProt Q01543 1-452).
T1 sequence: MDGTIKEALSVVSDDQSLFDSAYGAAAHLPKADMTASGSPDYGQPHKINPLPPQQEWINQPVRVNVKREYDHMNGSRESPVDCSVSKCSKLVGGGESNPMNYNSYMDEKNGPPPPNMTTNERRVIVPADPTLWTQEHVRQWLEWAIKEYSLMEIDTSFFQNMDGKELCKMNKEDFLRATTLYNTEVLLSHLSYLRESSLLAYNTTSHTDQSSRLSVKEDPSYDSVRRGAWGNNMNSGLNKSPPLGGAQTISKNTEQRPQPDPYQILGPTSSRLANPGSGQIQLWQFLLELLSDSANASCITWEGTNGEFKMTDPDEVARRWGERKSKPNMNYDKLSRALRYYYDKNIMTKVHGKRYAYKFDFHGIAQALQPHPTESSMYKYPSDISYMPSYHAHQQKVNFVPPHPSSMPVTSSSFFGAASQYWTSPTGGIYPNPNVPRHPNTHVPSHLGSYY
The note with it: protein: recombinant; tags: N-terminal GST; dsDNA, one strand shown. In short, it runs like this:
(§1)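 Binding signal is defined as a hexamer's read frequency for one factor over its frequency for the tag-only sample. To obtain reads, GST-fused human transcription factors were expressed in yeast, captured on glutathione beads, barcoded with DNA and pooled with that sample. Pools met 200 nmole of a 16-mer random double-stranded DNA library in Tris/NaCl/DTT/glycerol buffer for 30 min at room temperature before washing, 0.1% formaldehyde crosslinking, proximity ligation (BsaI/T4 ligase, 1 h, 37 °C), PCR and Illumina NextSeq500 sequencing.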

Another assay deals with T2, ELK1 (Homo sapiens, UniProt P19419 1-428).
T2 sequence: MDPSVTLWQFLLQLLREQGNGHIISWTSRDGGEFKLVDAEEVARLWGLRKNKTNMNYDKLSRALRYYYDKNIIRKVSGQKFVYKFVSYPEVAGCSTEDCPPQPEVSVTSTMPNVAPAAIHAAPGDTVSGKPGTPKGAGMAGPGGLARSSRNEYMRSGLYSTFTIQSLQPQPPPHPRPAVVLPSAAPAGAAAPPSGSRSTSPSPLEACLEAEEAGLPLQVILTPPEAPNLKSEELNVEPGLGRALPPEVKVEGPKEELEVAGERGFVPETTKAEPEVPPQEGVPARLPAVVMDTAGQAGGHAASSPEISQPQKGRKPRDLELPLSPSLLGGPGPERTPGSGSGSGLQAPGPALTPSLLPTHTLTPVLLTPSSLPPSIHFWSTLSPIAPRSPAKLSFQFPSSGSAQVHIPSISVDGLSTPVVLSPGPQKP
The note with it: protein: recombinant; tags: N-terminal GST; dsDNA, one strand shown. In short, it runs like this: as §1

Another assay deals with T3, GABPA (Homo sapiens, UniProt Q06546 1-454).
T3 sequence: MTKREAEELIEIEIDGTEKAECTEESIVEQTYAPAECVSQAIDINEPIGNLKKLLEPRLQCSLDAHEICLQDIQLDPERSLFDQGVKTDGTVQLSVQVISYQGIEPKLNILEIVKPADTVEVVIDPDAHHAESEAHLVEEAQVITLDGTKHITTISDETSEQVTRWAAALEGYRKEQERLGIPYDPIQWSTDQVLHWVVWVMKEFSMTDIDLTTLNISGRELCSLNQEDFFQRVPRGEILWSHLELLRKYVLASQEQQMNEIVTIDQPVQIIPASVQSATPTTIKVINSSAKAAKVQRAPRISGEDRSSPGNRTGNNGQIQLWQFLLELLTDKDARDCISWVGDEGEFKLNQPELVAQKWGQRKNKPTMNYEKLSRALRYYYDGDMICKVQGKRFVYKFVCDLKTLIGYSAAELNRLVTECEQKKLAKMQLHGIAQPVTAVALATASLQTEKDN
Particulars: protein: recombinant; tags: N-terminal GST; dsDNA, one strand shown. An outline of the steps:
as §1

For the next assay, the target named is T4, ERG (Homo sapiens, UniProt P11308 1-479).
T4 sequence: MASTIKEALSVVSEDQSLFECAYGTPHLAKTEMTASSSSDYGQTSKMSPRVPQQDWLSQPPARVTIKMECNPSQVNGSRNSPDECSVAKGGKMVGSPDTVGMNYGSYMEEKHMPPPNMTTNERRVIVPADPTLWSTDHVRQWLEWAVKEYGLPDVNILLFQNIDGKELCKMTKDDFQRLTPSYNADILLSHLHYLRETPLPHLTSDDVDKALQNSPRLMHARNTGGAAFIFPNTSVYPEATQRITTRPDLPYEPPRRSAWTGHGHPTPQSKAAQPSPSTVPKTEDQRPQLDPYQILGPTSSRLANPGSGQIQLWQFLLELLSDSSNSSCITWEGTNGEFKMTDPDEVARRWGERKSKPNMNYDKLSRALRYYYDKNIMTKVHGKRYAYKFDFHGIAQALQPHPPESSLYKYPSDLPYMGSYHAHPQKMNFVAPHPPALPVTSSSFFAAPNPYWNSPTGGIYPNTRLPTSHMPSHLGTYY
The note with it: protein: recombinant; tags: N-terminal GST; dsDNA, one strand shown. An outline of the steps: as §1

The target of another assay is ELF1 (Homo sapiens, UniProt P32519 1-619). The note with it: protein: recombinant; tags: N-terminal GST; dsDNA, one strand shown. In short, it runs like this: as §1
Sequence of ELF1 (P32519 whole entry): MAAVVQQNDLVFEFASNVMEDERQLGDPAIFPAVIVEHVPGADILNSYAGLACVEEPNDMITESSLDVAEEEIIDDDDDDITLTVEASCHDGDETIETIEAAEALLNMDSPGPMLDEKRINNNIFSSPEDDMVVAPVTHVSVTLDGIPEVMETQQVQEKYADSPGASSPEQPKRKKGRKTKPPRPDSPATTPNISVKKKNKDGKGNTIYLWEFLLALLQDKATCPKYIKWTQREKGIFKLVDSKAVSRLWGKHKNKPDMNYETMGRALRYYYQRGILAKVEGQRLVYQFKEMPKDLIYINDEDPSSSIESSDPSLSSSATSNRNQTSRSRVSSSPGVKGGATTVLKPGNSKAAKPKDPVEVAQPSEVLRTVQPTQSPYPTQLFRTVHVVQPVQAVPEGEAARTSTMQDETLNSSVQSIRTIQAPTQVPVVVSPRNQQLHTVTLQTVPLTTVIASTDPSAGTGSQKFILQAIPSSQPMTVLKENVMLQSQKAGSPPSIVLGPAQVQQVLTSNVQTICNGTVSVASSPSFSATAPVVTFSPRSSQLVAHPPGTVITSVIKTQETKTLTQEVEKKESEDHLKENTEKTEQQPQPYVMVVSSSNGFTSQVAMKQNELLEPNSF
The next assay concerns the target T5, EHF (Homo sapiens, UniProt Q9NZC4 1-300).
T5 sequence: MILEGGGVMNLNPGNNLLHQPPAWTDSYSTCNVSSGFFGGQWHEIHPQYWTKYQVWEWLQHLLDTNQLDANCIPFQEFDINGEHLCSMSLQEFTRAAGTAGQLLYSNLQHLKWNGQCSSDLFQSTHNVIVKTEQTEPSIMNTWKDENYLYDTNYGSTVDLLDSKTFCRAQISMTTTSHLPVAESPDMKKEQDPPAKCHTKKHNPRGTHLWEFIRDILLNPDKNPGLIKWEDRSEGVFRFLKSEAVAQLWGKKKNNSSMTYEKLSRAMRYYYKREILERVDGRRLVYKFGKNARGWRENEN
The note with it: protein: recombinant; tags: N-terminal GST; dsDNA, one strand shown. An outline of the steps:
as §1

The next assay addresses SPI1 (Homo sapiens, UniProt P17947 1-270). The note with it: protein: recombinant; tags: N-terminal GST; dsDNA, one strand shown. In short, it runs like this: as §1
The target of a further assay is SPIB (Homo sapiens, UniProt Q01892 1-262). Particulars: protein: recombinant; tags: N-terminal GST; dsDNA, one strand shown. In short, it runs like this:
as §1

The target in the next assay is T6, ELK3 (Homo sapiens, UniProt P41970 1-407).
T6 sequence: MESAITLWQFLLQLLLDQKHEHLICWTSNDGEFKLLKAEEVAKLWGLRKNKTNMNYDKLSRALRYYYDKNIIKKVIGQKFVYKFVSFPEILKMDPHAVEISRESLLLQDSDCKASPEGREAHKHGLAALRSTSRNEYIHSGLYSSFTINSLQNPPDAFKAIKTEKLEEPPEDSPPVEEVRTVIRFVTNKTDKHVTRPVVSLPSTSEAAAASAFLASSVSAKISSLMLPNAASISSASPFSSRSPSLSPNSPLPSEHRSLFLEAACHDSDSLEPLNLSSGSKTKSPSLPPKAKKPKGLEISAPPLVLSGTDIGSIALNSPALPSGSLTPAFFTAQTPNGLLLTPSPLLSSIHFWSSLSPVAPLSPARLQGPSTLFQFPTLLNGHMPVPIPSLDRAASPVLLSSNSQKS
The note with it: protein: recombinant; tags: N-terminal GST; dsDNA, one strand shown. In short, it runs like this:
as §1

The target in the next assay is T7, FEV (Homo sapiens, UniProt Q99581 1-238).
T7 sequence: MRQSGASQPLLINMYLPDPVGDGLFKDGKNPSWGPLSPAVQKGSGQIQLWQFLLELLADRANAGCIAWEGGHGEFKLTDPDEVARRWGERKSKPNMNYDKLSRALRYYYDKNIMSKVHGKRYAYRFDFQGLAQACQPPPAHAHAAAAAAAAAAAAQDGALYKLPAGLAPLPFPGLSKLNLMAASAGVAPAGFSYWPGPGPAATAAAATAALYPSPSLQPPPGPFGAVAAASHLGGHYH
Particulars: protein: recombinant; tags: N-terminal GST; dsDNA, one strand shown. An outline of the steps: as §1

The next assay has as its target ETV5 (Homo sapiens, UniProt P41161 1-510). The note with it: protein: recombinant; tags: N-terminal GST; dsDNA, one strand shown. In short, it runs like this: as §1
The next assay has as its target HSF1 (Homo sapiens, UniProt Q00613 1-529). The note with it: protein: recombinant; tags: N-terminal GST; chain copies: 3; dsDNA, one strand shown. An outline of the steps:
as §1

For a further assay, the target named is ELF4 (Homo sapiens, UniProt Q99607 1-663). The note with it: protein: recombinant; tags: N-terminal GST; dsDNA, one strand shown. In short, it runs like this: as §1
Sequence of ELF4 (Q99607 whole entry): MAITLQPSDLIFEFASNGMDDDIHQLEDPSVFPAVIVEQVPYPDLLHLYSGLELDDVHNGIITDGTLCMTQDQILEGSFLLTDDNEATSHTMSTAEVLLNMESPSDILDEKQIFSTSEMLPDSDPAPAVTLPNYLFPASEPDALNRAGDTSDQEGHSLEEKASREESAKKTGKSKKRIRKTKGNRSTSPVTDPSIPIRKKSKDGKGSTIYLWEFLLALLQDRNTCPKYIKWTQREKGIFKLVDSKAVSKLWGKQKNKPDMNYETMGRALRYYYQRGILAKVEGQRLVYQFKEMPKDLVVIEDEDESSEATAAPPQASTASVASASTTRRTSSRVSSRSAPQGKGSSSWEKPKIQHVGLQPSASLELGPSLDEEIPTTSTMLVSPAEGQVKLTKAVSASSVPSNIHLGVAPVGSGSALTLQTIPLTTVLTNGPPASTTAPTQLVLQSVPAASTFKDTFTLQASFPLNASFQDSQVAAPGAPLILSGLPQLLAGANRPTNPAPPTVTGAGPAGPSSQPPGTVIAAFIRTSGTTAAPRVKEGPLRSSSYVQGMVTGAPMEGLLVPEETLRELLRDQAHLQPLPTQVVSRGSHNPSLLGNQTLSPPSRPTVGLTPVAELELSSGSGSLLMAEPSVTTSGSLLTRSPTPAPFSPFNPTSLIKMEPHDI
A further assay addresses T8, ELK4 (Homo sapiens, UniProt P28324-2 1-405).
T8 sequence: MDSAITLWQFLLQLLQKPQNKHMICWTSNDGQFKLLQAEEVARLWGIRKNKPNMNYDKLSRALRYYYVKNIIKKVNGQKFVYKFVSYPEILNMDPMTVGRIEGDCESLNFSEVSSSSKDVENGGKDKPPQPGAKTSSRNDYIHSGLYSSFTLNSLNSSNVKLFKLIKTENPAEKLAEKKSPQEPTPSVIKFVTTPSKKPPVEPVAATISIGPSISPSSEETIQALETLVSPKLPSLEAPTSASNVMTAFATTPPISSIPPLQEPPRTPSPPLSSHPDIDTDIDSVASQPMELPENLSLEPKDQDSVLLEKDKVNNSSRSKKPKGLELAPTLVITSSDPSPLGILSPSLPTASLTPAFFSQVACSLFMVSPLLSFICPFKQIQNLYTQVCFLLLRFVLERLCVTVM
Particulars: protein: recombinant; tags: N-terminal GST; dsDNA, one strand shown. An outline of the steps:
as §1

A further assay has as its target T9, ETV2 (Homo sapiens, UniProt O00321 1-342).
T9 sequence: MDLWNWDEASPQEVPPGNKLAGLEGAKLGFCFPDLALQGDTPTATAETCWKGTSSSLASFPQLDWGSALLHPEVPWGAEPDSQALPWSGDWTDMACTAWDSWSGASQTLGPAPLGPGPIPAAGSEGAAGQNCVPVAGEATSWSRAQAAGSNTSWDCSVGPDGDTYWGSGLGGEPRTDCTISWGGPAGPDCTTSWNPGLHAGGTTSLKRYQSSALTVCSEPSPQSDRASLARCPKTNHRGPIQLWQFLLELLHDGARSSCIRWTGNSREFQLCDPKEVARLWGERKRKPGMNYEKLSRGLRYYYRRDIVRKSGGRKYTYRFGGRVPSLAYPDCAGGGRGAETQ
Particulars: protein: recombinant; tags: N-terminal GST; dsDNA, one strand shown. In short, it runs like this: as §1

Another assay addresses T10, ELF3 (Homo sapiens, UniProt P78545 1-371).
T10 sequence: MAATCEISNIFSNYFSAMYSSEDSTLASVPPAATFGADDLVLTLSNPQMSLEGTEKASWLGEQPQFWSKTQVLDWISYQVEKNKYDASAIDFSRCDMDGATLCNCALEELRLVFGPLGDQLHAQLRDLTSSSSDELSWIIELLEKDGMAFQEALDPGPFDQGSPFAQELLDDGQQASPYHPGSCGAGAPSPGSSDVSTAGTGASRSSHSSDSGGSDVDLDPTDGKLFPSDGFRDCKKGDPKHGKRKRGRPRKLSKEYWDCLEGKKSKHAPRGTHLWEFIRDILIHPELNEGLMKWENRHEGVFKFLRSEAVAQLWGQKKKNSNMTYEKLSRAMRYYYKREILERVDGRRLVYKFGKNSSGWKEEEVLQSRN
Particulars: protein: recombinant; tags: N-terminal GST; dsDNA, one strand shown. In short, it runs like this: as §1

For a further assay, the target named is CRX (Homo sapiens, UniProt O43186 1-299). Particulars: protein: recombinant; tags: N-terminal GST; dsDNA, one strand shown. In short, it runs like this: as §1
Sequence of CRX (O43186 whole entry): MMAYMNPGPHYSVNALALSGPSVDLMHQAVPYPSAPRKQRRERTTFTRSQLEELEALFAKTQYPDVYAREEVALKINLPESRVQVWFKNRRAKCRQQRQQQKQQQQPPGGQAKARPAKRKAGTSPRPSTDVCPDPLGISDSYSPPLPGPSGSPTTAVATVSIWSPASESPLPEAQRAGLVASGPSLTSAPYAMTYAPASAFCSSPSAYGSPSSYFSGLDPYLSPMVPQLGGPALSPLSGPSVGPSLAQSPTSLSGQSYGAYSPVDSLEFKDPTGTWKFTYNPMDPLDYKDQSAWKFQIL
For another assay, the target named is ETV1 (Homo sapiens, UniProt P50549 1-477). Particulars: protein: recombinant; tags: N-terminal GST; dsDNA, one strand shown. In short, it runs like this: as §1
Sequence of ETV1 (P50549 whole entry): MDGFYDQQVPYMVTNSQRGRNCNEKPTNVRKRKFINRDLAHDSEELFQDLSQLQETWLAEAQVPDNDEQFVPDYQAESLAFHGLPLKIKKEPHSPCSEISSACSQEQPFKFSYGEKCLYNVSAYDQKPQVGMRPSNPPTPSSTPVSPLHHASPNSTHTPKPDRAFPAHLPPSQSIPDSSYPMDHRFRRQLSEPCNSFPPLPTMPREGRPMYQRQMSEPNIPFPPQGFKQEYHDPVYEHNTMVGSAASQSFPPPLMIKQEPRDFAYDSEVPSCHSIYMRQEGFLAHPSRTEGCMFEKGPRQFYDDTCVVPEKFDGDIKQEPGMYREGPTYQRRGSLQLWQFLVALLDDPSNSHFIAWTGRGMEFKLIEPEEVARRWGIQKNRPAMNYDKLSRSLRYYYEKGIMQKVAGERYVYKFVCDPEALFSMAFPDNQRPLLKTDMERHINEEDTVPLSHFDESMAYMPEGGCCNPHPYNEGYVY

Sequence of SPIB (Q01892 whole entry): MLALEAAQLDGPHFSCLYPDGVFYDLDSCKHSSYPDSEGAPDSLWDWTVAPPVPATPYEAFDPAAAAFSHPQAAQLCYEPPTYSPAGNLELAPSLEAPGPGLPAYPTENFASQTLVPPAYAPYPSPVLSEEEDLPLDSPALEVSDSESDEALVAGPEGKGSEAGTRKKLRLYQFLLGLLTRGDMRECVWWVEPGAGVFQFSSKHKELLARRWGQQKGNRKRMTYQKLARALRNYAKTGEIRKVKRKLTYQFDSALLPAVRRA
Sequence of ETV5 (P41161 whole entry): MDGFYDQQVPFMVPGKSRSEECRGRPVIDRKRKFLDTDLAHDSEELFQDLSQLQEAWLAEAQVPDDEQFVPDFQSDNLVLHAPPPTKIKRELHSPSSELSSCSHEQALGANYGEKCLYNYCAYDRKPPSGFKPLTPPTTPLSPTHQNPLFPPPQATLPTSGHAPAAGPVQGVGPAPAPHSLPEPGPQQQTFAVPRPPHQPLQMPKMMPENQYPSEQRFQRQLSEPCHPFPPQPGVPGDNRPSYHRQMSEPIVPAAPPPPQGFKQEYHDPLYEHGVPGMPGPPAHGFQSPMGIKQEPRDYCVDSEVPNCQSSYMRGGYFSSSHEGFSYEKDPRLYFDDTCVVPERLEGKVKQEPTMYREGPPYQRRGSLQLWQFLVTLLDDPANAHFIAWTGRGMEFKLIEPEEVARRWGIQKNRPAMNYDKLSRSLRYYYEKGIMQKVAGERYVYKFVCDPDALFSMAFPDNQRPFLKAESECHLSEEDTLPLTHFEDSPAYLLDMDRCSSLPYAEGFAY
Sequence of HSF1 (Q00613 whole entry): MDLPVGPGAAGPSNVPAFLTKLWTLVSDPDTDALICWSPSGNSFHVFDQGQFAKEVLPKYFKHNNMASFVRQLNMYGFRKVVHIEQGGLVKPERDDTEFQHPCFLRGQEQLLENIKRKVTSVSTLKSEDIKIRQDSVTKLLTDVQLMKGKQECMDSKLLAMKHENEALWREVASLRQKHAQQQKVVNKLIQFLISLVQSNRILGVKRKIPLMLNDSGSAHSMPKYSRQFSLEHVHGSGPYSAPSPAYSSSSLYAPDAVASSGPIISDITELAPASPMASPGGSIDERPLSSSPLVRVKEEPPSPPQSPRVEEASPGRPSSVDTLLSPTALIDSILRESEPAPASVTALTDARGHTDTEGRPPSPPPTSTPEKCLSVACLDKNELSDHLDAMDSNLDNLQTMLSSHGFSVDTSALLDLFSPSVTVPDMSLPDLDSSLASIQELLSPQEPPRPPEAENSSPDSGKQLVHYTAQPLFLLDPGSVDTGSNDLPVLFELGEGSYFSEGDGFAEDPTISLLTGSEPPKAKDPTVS

As to GTAATC, the binding signal was 1.16 fold enrichment (6-mer frequency, TF over GST control) with FLI1; 1.14 fold enrichment (6-mer frequency, TF over GST control) in the assay with ELK1; 1.32 fold enrichment (6-mer frequency, TF over GST control) in the assay with GABPA; 1.08 fold enrichment (6-mer frequency, TF over GST control) with ERG; 1.16 fold enrichment (6-mer frequency, TF over GST control) with ELF1; 1.19 fold enrichment (6-mer frequency, TF over GST control) in the assay with EHF. Besides, the binding signal in the assay with SPI1 was 1.13 fold enrichment (6-mer frequency, TF over GST control); with SPIB it was 1.09 fold enrichment (6-mer frequency, TF over GST control); with ELK3, 1.11 fold enrichment (6-mer frequency, TF over GST control); in the assay with FEV it was 1.1 fold enrichment (6-mer frequency, TF over GST control); with ETV5, 1.22 fold enrichment (6-mer frequency, TF over GST control); in the assay with HSF1 it was 1.92 fold enrichment (6-mer frequency, TF over GST control). Besides, the binding signal was 1.14 fold enrichment (6-mer frequency, TF over GST control) with ELF4; 1.16 fold enrichment (6-mer frequency, TF over GST control) with ELK4; 1.11 fold enrichment (6-mer frequency, TF over GST control) in the assay with ETV2; 1.21 fold enrichment (6-mer frequency, TF over GST control) in the assay with ELF3; 3.14 fold enrichment (6-mer frequency, TF over GST control) with CRX; 1.02 fold enrichment (6-mer frequency, TF over GST control) with ETV1.

The values above are taken from paper PMC7862700, “An all-to-all approach to the identification of sequence-specific readers for epigenetic DNA modifications on cytosine”.
